Laboratory results: PubChem BioAssay AID1259343 (VanderVen Lab, College of Veterinary Medicine, Cornell …, 2017)
The whole screen tested about 6,200 compounds, of which about 2,900 (47%) were called active. The set was probably picked from earlier hits. This is one part of the list. Unmarked numbers belong to inactive results. Cut-off read from the data, not from the text of the source: active = inhibition above about 50%; inactive = the rest.

assay: Mycobacterium tuberculosis growth inhibition, primary screen (AID 1259343); details: inhibition: at 10 µM, active compounds read high; outcome: 10 uM

For CCOC(=O)CC(=O)N1CCC(c2nc(-c3ccc(Cl)cc3)no2)CC1, which inhibition is on record?
Its inhibition is 57.3% (active).

Which inhibition does the source give for Nc1nccnc1C(=O)NCCSCc1ccsc1 here?
The inhibition was -5.01%.

For CCN1CCc2nc3ccccc3c(C(=O)NCc3ccc(OC)cc3)c2C1, which inhibition is on record?
The inhibition was -11%.

Which inhibition does the source give for OC(c1cccc(F)c1)c1ncc(-c2ccc(Oc3ccccc3)cc2)[nH]1 (stereo not drawn) here?
Its inhibition is 89.6% (active).

Which inhibition does the source give for Cc1ccc(C(C)CCN2CCC(C(=O)Nc3ccc(-n4cccn4)cc3)CC2)o1 (stereo not drawn) here?
The inhibition was 81.8% (active).

Which inhibition does the source give for Fc1ccc(CSCc2csc(-c3ccc(F)cc3)n2)cc1 here?
The inhibition was 38.6%.

For CC(C)N(C(=O)c1ccc(-c2cccc(C(F)(F)F)c2)s1)C(C)C, which inhibition is on record?
The inhibition was 66.1% (active).

For O=C1O/C(=C/Br)CCC1c1cccc2ccccc12 (stereo not drawn), which inhibition is on record?
The inhibition was 102% (active).

Which inhibition does the source give for N#CCCSc1nc2ccc([N+](=O)[O-])cc2s1 here?
Its inhibition is 52% (active).

For CC(=NN=c1sc2ccccc2n1C)c1ccco1, which inhibition is on record?
Its inhibition is 1.85%.

With O=C(O)c1cc2c(ccc3cc(Br)ccc32)oc1=O as the molecule, how does the inhibition read?
Its inhibition is 47.8%.

For O=c1c(Cl)c(Cl)cnn1-c1ccc(NC2CC2)c(Cl)c1, which inhibition is on record?
Its inhibition is 91.2% (active).

For Cc1nc(-c2ccc(NC(=O)C3CCOCC3)cc2)co1, which inhibition is on record?
Its inhibition is 88.5% (active).

For CCCc1nc(CN2Cc3ccccc3-c3ccccc3C2)no1, which inhibition is on record?
The inhibition was -15.3%.

Which inhibition does the source give for O=C(Nc1ccc(I)cc1)Nc1ccc(Cl)c(Cl)c1 here?
Its inhibition is -0.68%.

With CC(NC(=O)CCl)c1cc2ccccc2o1 (stereo not drawn) as the molecule, how does the inhibition read?
The inhibition was 58.8% (active).

For C=C(C)CN(C)C(=O)c1coc(COc2ccc3c(c2)OCO3)n1, which inhibition is on record?
Its inhibition is 26.6%.

With N#Cc1cccc(S(=O)(=O)Oc2ccccc2)c1 as the molecule, how does the inhibition read?
Its inhibition is 68.3% (active).

For COc1cccc2c1OCCCN(Cc1nc(Cc3ccccc3Cl)no1)C2, which inhibition is on record?
Its inhibition is 14.3%.

For NC(CC1CCCC1)c1ccc(Oc2ccccc2)cc1 (stereo not drawn), which inhibition is on record?
Its inhibition is 79.5% (active).

Which inhibition does the source give for O=S(=O)(Nc1ccc(F)c(F)c1F)c1ccc(Cl)c2ncccc12 here?
The inhibition was 63% (active).

Which inhibition does the source give for Cc1cc(NC(=O)Cn2cnc3c(nnn3-c3cccc(F)c3)c2=O)no1 here?
The inhibition was 87.4% (active).

With Clc1ccc(C2=CC(c3ccc4c(c3)OCO4)n3nc(-c4ccccc4)nc3N2)cc1 (stereo not drawn) as the molecule, how does the inhibition read?
Its inhibition is -34.2%.

Which inhibition does the source give for CCCCNC(=O)c1c(O)nc2sccn2c1=O here?
Its inhibition is 33.8%.

For O=c1[nH]n2c(=O)c3ccccc3nc2c2ccccc12, which inhibition is on record?
The inhibition was 86% (active).

With Cc1ccc(NC(=O)N(C)Cc2ccccc2F)cc1Cl as the molecule, how does the inhibition read?
Its inhibition is 4.94%.

For CCNC(=O)NC(=O)C(C)Sc1nnc(Nc2ccc(C)cc2)s1 (stereo not drawn), which inhibition is on record?
Its inhibition is 99.2% (active).

For CC(C)c1cc(=O)[nH]c(-n2nc(-c3cccs3)cc2NC(=O)c2ccc(Br)o2)n1, which inhibition is on record?
Its inhibition is 99.9% (active).

With O=c1c(Cl)cc(C(F)(F)F)cn1Cc1coc(-c2cccs2)n1 as the molecule, how does the inhibition read?
The inhibition was 25.7%.

Which inhibition does the source give for Cc1sc2nc(-c3cccs3)nc(N3CCNC(C(N)=O)C3)c2c1C (stereo not drawn) here?
The inhibition was 26%.

Which inhibition does the source give for C(=C\c1cccc(N2CCNCC2)c1)/c1ccccc1 here?
The inhibition was 90.8% (active).

For CC(=O)Nc1nc(-c2ccc(C)cc2)c(-c2ccccc2)s1, which inhibition is on record?
The inhibition was 86% (active).

With Cc1nc(SCC(=O)N(C)Cc2ccsc2)c(C(N)=O)c(C)c1C as the molecule, how does the inhibition read?
The inhibition was -7.74%.

For OCc1ccc(Oc2ccc(Br)cc2)c(F)c1, which inhibition is on record?
Its inhibition is 94.1% (active).

Which inhibition does the source give for CSc1ccc(-c2csc(N)n2)cc1 here?
Its inhibition is 8.66%.

For COc1cccc(CC(=O)N2CCOC(COc3ccc(F)cc3)C2)c1 (stereo not drawn), which inhibition is on record?
The inhibition was 24%.

For Cc1cc(=O)[nH]c(-n2nc(C)cc2NC(=O)c2cccc(C(F)(F)F)c2)n1, which inhibition is on record?
The inhibition was 102% (active).

With CCCc1cc(=O)[nH]c(-n2nc(C)cc2NC(=O)Cc2ccc(OCC)cc2)n1 as the molecule, how does the inhibition read?
The inhibition was -19.4%.

Which inhibition does the source give for CC1(C)CN(CC(=O)NCC(=O)N2CCCC2)c2cccc(Cl)c21 here?
Its inhibition is -12.8%.

With Cc1nn(-c2ccccc2)c2[nH]c(=O)c(C#N)c(-c3cccs3)c12 as the molecule, how does the inhibition read?
The inhibition was 64.4% (active).

Which inhibition does the source give for Cc1ccc(Nc2n[nH]nc2C(=O)Nc2ccc(C)cc2Cl)cc1 here?
Its inhibition is 83.6% (active).

For Cc1ccc(C(=O)N2CCC(c3ccc(F)cc3)CC2)s1, which inhibition is on record?
Its inhibition is 33.5%.

For COc1ccc2cc(C=C3COc4ccccc4C3=O)ccc2c1, which inhibition is on record?
Its inhibition is -0.42%.

With COc1ccccc1N1C(=O)C(Cl)=C(Nc2ccc(S(N)(=O)=O)cc2)C1=O as the molecule, how does the inhibition read?
The inhibition was -0.54%.

For CC(Cc1ccco1)NC(=O)c1cc2c(s1)CCC2 (stereo not drawn), which inhibition is on record?
Its inhibition is 93.1% (active).

With O=C(C=Cc1cccs1)NC12CC3CC(CC(C3)C1)C2 as the molecule, how does the inhibition read?
The inhibition was “inactive”.

With CC1Cc2cc(-c3cc(CC(=O)NCc4ccco4)no3)ccc2O1 (stereo not drawn) as the molecule, how does the inhibition read?
Its inhibition is 92.3% (active).

Which inhibition does the source give for Cc1nc2sc(C)c(C)n2c(=O)c1NC(=O)c1ccc(-c2ccccc2)cc1 here?
The inhibition was 34.6%.

With c1ccc(-c2cc(CSc3nnnn3C3CC3)no2)cc1 as the molecule, how does the inhibition read?
The inhibition was 84.1% (active).

Which inhibition does the source give for O=C(c1ccc(-c2ccccc2)cc1)C1CCCN(C(=O)c2ccsc2)C1 (stereo not drawn) here?
Its inhibition is 74.6% (active).

With CC(C)(Cc1c[nH]c2ccc(Cl)cc12)NCCOc1ccccc1OCC1CC1 as the molecule, how does the inhibition read?
The inhibition was 46.8%.

With CNC(C)c1ccc(Sc2ccc(C(C)C)cc2)c(F)c1 (stereo not drawn) as the molecule, how does the inhibition read?
Its inhibition is 67% (active).

For O=c1c2sccc2nc(SCCc2ccccn2)n1-c1ccccc1, which inhibition is on record?
Its inhibition is 12.8%.

Which inhibition does the source give for C=CCN=c1scc(-c2ccco2)n1N=Cc1cc(OC)ccc1O here?
The inhibition was 16%.

With CCOC(=O)c1c(C)c(C(=O)NC2CC(C)CC(C)(C)C2)c(C)n1CC (stereo not drawn) as the molecule, how does the inhibition read?
The inhibition was 93.8% (active).

With Cc1cc(-c2ccc(NC3=NCCCS3)cc2)nc2ccccc12 as the molecule, how does the inhibition read?
Its inhibition is 20.2%.

With CCC(CC)NC(=O)c1ccc(N2CCCCC2)c([N+](=O)[O-])c1 as the molecule, how does the inhibition read?
The inhibition was 96.8% (active).

For O=[N+]([O-])c1cc(S(=O)(=O)Oc2cccc(Cl)c2Cl)ccc1Cl, which inhibition is on record?
The inhibition was -21.3%.

Which inhibition does the source give for O=C(Nc1cccc(-c2cccc(F)c2)c1)C1CCN(CCCn2cccn2)CC1 here?
The inhibition was 89.5% (active).

Which inhibition does the source give for N#CC(=Cc1ccc2c(c1)OCCO2)C(=O)Nc1ccc(SC(F)F)cc1 here?
The inhibition was 84.4% (active).

Which inhibition does the source give for Nc1ncc([N+](=O)[O-])c(Sc2nc3ccccc3s2)n1 here?
The inhibition was -52.4%.

Which inhibition does the source give for COc1cccc(OCC(=O)Oc2ccc(C(=O)c3ccc(C)cc3)cc2)c1 here?
Its inhibition is 53% (active).

With N#Cc1c(C(F)(F)F)cc(=O)n2c1[nH]c1ccccc12 as the molecule, how does the inhibition read?
Its inhibition is 101% (active).

With Cc1ccc(-c2nnc(SCC(=O)NC(C)C(C)C)o2)cc1 (stereo not drawn) as the molecule, how does the inhibition read?
The inhibition was 87.3% (active).

For N=C1C=CC(=C(c2cccc(N)c2)c2cccc(N)c2)C=C1, which inhibition is on record?
Its inhibition is 68.4% (active).

With Clc1ccc(CSc2nnc(-c3ccco3)o2)cc1Cl as the molecule, how does the inhibition read?
Its inhibition is 88% (active).

Which inhibition does the source give for CCc1ccc(/C=C/S(=O)(=O)Nc2onc(C)c2C)cc1 here?
The inhibition was 68.3% (active).

With c1ccc(CCc2cn(CC3COc4ccccc4O3)nn2)cc1 (stereo not drawn) as the molecule, how does the inhibition read?
Its inhibition is 55.8% (active).
